Measurements: ChEMBL document CHEMBL1961873, “Compounds: GSK PKIS; Assays: Nanosyn kinase panel” (2012)

Assays:
[1] = biological target: Mitogen-activated protein kinase 3 (Homo sapiens) (UniProt P27361); settings: at 1 µM;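 further: values are mean percent inhibition of MAPK3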
[2] = biological target: SRSF protein kinase 3 (Homo sapiens) (UniProt Q9UPE1); settings: at 0.1 µM
[3] = biological target: SRSF protein kinase 3 (Homo sapiens) (UniProt Q9UPE1); settings: at 1 µM
[4] = biological target: Mitogen-activated protein kinase 14 (Homo sapiens) (UniProt Q16539); settings: at 0.1 µM
[5] = biological target: Mitogen-activated protein kinase 14 (Homo sapiens) (UniProt Q16539); settings: at 1 µM
[6] = biological target: Mitogen-activated protein kinase 11 (Homo sapiens) (UniProt Q15759); settings: at 0.1 µM
[7] = biological target: Mitogen-activated protein kinase 11 (Homo sapiens) (UniProt Q15759); settings: at 1 µM
[8] = biological target: T1, Mitogen-activated protein kinase 13 (Homo sapiens) (UniProt O15264); settings: at 0.1 µM
T1 sequence (whole entry): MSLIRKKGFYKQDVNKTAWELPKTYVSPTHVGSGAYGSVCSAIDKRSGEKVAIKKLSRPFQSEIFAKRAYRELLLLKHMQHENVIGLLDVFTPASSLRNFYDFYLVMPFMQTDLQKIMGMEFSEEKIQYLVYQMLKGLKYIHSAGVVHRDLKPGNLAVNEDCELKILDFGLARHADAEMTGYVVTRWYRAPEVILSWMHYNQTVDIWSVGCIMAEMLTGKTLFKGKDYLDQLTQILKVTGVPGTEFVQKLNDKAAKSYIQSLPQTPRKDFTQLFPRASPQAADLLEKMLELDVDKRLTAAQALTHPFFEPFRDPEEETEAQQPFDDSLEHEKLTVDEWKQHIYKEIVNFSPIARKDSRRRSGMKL

[9] = biological target: T1, Mitogen-activated protein kinase 13 (Homo sapiens); settings: at 1 µM
[10] = biological target: T2, Mitogen-activated protein kinase 12 (Homo sapiens) (UniProt P53778); settings: at 0.1 µM
T2 sequence (whole entry): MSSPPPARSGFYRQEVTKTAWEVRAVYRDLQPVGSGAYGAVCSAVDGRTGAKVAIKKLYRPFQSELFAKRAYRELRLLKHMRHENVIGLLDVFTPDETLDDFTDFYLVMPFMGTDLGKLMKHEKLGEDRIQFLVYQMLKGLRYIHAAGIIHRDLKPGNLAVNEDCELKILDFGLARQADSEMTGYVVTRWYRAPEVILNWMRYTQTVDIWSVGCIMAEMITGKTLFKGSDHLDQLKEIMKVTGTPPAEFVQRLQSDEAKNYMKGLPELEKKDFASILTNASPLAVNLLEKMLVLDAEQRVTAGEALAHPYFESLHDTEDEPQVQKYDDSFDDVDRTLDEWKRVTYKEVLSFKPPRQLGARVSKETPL

[11] = biological target: T2, Mitogen-activated protein kinase 12 (Homo sapiens); settings: at 1 µM
[12] = biological target: SRSF protein kinase 1 (Homo sapiens) (UniProt Q96SB4); settings: at 0.1 µM
[13] = biological target: SRSF protein kinase 1 (Homo sapiens) (UniProt Q96SB4); settings: at 1 µM
[14] = biological target: Phosphatidylinositol 4,5-bisphosphate 3-kinase catalytic subunit alpha isoform (Homo sapiens) (UniProt P42336); settings: at 0.1 µM
[15] = biological target: Phosphatidylinositol 4,5-bisphosphate 3-kinase catalytic subunit alpha isoform (Homo sapiens) (UniProt P42336); settings: at 1 µM
[16] = biological target: T3, Phosphatidylinositol 4,5-bisphosphate 3-kinase catalytic subunit delta isoform (Homo sapiens) (UniProt O00329); settings: at 0.1 µM
T3 sequence (whole entry): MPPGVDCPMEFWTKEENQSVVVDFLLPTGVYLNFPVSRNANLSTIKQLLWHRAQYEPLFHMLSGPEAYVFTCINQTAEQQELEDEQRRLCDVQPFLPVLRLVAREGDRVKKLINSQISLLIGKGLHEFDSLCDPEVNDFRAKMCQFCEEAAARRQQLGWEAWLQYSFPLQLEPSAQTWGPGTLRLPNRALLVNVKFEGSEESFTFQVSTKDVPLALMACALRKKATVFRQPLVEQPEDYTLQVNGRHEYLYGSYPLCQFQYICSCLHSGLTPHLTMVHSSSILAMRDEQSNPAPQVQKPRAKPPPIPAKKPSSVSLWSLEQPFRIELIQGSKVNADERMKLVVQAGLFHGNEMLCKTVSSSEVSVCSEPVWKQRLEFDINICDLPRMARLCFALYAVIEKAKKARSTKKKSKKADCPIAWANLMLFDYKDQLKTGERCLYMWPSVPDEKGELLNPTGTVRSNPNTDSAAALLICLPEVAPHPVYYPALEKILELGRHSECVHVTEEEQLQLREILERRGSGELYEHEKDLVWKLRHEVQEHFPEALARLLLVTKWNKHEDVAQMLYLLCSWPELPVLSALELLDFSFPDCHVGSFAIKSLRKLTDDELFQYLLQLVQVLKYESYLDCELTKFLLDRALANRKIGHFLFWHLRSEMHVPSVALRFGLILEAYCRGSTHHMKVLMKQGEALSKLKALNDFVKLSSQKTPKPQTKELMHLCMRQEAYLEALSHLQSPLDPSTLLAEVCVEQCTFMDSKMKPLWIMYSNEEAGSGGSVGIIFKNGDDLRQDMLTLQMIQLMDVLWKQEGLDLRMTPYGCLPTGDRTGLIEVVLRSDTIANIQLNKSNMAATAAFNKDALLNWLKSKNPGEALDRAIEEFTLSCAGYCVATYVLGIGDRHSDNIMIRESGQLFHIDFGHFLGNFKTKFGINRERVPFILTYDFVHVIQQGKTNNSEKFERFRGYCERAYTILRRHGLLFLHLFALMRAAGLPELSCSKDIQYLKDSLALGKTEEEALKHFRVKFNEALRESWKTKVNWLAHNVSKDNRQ

[17] = biological target: T3, Phosphatidylinositol 4,5-bisphosphate 3-kinase catalytic subunit delta isoform (Homo sapiens); settings: at 1 µM
[18] = biological target: Phosphatidylinositol 4-kinase beta (Homo sapiens) (UniProt Q9UBF8); settings: at 0.1 µM
[19] = biological target: Phosphatidylinositol 4-kinase beta (Homo sapiens) (UniProt Q9UBF8); settings: at 1 µM
[20] = biological target: Sphingosine kinase 1 (Homo sapiens) (UniProt Q9NYA1); settings: at 0.1 µM;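 further: mean percent inhibition of SPHK1 activity, measured within the GSK PKIS screening panel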
Chain of Sphingosine kinase 1 (Homo sapiens) (Q9NYA1 whole entry): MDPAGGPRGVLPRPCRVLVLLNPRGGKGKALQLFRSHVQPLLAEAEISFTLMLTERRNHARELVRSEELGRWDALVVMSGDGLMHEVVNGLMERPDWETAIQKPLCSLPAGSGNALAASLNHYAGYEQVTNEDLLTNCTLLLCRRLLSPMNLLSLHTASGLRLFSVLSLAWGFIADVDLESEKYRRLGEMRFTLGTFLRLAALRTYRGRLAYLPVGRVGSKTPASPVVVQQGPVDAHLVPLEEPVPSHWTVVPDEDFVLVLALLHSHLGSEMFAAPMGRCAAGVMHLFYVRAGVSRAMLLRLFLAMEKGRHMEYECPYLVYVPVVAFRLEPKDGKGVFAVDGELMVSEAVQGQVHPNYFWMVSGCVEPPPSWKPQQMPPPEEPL

Chain of Phosphatidylinositol 4-kinase beta (Homo sapiens) (Q9UBF8 2-816 limits assumed): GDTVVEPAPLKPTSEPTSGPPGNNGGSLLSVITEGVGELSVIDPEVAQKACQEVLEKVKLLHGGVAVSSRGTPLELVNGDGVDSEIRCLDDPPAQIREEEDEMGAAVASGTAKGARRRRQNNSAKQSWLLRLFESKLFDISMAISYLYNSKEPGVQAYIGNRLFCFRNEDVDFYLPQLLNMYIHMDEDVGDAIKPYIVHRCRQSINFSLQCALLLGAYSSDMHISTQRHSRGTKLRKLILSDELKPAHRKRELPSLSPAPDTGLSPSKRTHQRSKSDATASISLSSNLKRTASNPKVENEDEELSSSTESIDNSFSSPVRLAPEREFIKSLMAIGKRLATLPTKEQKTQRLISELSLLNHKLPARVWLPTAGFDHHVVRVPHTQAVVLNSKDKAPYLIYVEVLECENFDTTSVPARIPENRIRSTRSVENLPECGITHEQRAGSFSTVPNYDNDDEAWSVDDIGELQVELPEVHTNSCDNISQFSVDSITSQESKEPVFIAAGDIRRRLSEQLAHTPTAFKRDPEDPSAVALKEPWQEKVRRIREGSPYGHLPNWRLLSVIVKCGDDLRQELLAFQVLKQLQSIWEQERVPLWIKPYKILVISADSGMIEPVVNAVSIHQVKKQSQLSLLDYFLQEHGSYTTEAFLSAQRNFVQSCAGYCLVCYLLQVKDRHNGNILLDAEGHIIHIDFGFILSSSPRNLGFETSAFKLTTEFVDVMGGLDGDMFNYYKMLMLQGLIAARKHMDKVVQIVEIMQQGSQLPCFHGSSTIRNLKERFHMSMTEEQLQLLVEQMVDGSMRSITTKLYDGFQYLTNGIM
Chain of SRSF protein kinase 3 (Homo sapiens) (Q9UPE1 whole entry): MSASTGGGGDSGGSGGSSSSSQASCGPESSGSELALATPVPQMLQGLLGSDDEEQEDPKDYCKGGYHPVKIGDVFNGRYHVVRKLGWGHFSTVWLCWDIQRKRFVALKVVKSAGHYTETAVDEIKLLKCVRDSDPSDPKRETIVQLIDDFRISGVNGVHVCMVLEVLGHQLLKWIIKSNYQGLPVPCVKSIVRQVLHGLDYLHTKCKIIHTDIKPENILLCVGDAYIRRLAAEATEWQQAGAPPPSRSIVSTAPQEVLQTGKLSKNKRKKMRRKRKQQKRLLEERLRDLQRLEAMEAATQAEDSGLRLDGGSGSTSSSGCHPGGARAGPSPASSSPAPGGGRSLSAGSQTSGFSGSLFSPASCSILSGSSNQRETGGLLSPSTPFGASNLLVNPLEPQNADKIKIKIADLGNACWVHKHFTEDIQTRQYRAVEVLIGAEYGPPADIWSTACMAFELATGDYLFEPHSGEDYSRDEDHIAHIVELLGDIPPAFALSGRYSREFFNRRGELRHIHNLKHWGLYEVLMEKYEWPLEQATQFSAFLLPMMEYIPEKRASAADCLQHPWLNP
Chain of Mitogen-activated protein kinase 11 (Homo sapiens) (Q15759 whole entry): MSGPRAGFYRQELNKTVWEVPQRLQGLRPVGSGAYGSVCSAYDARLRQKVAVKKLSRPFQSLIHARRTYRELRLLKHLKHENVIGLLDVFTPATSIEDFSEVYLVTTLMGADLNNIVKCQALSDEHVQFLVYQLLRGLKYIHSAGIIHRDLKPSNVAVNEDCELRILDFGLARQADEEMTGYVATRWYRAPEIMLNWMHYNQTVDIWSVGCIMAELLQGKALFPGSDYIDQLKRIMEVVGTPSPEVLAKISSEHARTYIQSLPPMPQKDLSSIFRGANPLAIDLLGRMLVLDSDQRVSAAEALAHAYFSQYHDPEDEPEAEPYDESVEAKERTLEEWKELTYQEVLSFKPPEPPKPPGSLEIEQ
Chain of SRSF protein kinase 1 (Homo sapiens) (Q96SB4 whole entry, canonical isoform): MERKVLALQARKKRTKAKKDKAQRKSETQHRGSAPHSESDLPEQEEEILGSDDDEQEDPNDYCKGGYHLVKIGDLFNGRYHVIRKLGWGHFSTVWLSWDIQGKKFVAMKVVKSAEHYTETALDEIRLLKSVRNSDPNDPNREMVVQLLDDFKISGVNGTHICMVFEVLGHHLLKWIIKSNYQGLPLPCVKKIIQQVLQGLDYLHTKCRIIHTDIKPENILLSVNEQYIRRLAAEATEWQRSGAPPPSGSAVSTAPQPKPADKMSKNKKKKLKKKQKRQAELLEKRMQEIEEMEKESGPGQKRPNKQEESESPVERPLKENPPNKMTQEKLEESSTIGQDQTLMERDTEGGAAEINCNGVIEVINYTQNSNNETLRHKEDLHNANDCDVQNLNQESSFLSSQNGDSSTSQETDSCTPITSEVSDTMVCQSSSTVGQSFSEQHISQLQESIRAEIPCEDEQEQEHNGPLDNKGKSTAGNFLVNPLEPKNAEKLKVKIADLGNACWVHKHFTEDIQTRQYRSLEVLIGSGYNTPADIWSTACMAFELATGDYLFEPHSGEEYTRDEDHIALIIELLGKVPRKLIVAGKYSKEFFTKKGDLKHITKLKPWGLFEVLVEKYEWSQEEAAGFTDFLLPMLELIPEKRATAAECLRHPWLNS
Chain of Mitogen-activated protein kinase 3 (Homo sapiens) (P27361 whole entry): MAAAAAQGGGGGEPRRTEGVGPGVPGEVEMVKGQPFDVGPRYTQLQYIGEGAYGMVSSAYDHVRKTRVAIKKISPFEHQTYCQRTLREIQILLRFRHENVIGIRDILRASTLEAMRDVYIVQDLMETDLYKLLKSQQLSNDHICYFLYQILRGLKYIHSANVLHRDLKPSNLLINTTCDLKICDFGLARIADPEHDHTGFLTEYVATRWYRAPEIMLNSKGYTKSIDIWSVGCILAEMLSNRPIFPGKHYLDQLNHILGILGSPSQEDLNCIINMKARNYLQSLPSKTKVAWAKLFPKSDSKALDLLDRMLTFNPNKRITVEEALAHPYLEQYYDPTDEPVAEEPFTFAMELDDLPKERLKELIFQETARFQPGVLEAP
Chain of Mitogen-activated protein kinase 14 (Homo sapiens) (Q16539 whole entry): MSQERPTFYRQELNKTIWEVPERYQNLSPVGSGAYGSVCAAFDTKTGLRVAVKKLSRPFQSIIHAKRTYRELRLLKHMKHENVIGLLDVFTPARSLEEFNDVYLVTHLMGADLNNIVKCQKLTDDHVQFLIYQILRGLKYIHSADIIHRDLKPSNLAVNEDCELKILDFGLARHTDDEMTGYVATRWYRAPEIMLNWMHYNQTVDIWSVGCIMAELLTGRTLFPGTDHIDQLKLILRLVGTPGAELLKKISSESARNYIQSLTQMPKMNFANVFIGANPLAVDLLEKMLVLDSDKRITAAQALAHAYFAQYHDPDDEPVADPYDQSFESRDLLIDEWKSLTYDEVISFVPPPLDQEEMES
Chain of Phosphatidylinositol 4,5-bisphosphate 3-kinase catalytic subunit alpha isoform (Homo sapiens) (P42336 whole entry, canonical isoform): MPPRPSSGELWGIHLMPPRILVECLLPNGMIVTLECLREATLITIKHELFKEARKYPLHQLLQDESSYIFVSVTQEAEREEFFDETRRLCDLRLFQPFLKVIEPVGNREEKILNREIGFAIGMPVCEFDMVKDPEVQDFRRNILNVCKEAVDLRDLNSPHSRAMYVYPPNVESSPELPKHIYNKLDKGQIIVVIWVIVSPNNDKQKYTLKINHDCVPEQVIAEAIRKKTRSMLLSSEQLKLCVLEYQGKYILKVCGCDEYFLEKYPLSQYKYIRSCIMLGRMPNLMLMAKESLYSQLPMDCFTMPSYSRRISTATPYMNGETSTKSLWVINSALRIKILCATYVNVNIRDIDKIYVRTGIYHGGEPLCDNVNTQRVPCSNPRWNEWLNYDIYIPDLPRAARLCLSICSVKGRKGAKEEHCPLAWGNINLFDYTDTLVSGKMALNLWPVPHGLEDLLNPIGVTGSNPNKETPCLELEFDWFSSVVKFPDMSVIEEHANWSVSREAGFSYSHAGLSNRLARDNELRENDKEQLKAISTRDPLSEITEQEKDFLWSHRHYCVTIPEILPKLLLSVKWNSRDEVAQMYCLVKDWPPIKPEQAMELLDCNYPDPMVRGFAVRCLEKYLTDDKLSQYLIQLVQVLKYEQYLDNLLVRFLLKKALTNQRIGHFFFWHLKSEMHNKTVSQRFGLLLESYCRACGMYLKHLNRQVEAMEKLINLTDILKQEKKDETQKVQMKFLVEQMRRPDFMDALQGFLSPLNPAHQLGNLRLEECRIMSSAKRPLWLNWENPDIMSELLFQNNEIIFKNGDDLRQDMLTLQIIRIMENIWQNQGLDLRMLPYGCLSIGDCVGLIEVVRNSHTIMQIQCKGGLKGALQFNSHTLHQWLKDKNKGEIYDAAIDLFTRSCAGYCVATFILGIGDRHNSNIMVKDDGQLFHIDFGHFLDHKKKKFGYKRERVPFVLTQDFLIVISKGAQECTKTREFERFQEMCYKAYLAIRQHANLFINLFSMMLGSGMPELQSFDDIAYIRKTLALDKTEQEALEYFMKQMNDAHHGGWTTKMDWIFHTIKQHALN

SMILES | inhibition [1] | inhibition [2] | inhibition [3] | inhibition [4] | inhibition [5] | inhibition [6] | inhibition [7] | inhibition [8] | inhibition [9] | inhibition [10] | inhibition [11] | inhibition [12] | inhibition [13] | inhibition [14] | inhibition [15] | inhibition [16] | inhibition [17] | inhibition [18] | inhibition [19] | inhibition [20]
CCN(CC)Cc1ccc(Nc2nccc(-c3cnn4ncccc34)n2)cc1 | 7.61% | -1.94% | -0.22% | 6.95% | 13.1% | 3.23% | 4.99% | 4.71% | 9.25% | 3.65% | 6.9% | -2.98% | -1.36% | 3.82% | 11.4% | 6.31% | 40.2% | -2.34% | 4.5% | 0.05%
CCc1cccc(CC)c1/C=C/c1cncc(C(=O)NC)c1 | 1.29% | 1.81% | 0.49% | 3.92% | 8.94% | 4.41% | 4.99% | -0.46% | 4.25% | -2.91% | 1.19% | -1.77% | -2.98% | 1.54% | 1.36% | 4.84% | 3.62% | -2.02% | -0.43% | 0.93%
CN(C)CCCNc1nccc(-c2c(-c3ccc(F)cc3)nn3cc(C(F)(F)F)ccc23)n1 | 2.96% | 2.1% | 6.95% | 17.8% | 67.8% | 5.1% | 17.9% | 1.74% | 5.4% | 0.47% | 5.27% | -0.17% | -0.01% | 0.79% | 0.02% | 2.6% | 2% | -3.83% | 11.1% | 0%
CS(=O)(=O)CCNCc1cc(-c2cc3c(Nc4ccc(OCc5cccc(F)c5)c(Cl)c4)ncnc3s2)cs1 | 4.92% | 0.81% | -0.39% | 7.29% | 8.32% | 1.8% | 3.36% | 5.45% | 6.67% | 4.58% | 6% | -3.5% | -2.78% | 4.7% | 5.78% | 0.67% | 7.33% | -1.24% | 3.94% | 1.57%
O=C1NC(=O)C(c2cccc(Cl)c2)=C1Nc1ccc(Cl)c(C(=O)O)c1 | 3.9% | -2.79% | 0.44% | 1.44% | 4.72% | 3.66% | 4.6% | 1.21% | 0.67% | 5.9% | 1.67% | -2.19% | -1.47% | 3.63% | 1.55% | 1.72% | -0.43% | 0.69% | -0.07% | 0.25%
FC(F)(F)c1cccc(Nc2nccc(-c3cnn4nc(-c5ccccc5)ccc34)n2)c1 | 3% | -2.14% | 1.08% | 3.54% | 1.79% | 3.08% | 3.39% | 1.85% | 0.28% | 1.53% | 1.51% | -2.07% | -0.92% | 2.52% | 8.98% | -0.34% | 8.75% | -0.22% | -1.63% | 1.87%
